Measured values reported in publication PMC5540273 (PLoS ONE, 2017).

Key:
Conditions in all cases: concentration: 1 μM, replicates: in singlicate; n = 1
AXL = test system: AXL
BIKE = test system: T1, BIKE
T1 construct: gene BMP2K

BLK = test system: BLK
BMPR1A = test system: BMPR1A
BMPR1B = test system: BMPR1B
BMPR2 = test system: BMPR2
BMX = test system: BMX
BRAF = test system: BRAF
BRK = test system: T2, BRK
T2 construct: gene PTK6

BRSK1 = test system: BRSK1
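Note: KINOMEscan kinase panel screen.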

SMILES | %Inh (AXL) | %Inh (BIKE) | %Inh (BLK) | %Inh (BMPR1A) | %Inh (BMPR1B) | %Inh (BMPR2) | %Inh (BMX) | %Inh (BRAF) | %Inh (BRK) | %Inh (BRSK1)
C[C@@H]1CC[C@H](C(=O)NC2CCCCC2)CN1c1cc(-c2ccc3c(N)n[nH]c3c2)nc(N)n1 [GSK2291363] | 4% | 78% | 52% | 0% | 0% | 0% | 21% | 5% | 27% | 0%
CCC(=O)c1c(-c2ccccc2)c2cc(Cl)ccc2c(=O)n1Cc1cc(C(=O)NC2CC2)n(C)n1 | 0% | 0% | 0% | 0% | 0% | 9% | 4% | 62% | 0% | 0%
Cc1nnc(-c2ccc3ncn(-c4ccc(S(C)=O)cc4)c3c2)o1 (stereo not shown) | 4% | 0% | 0% | 19% | 0% | 0% | 12% | 0% | 19% | 0%
COc1cccc(-n2cnc3c(N)ncnc32)c1 [SKF-97416] | 0% | 0% | 0% | 17% | 24% | 57% | 0% | 18% | 0% | 16%
COC(=O)c1c(-c2ccccc2)c2cc(C)ccc2c(=O)n1Cc1ccccc1 | 0% | 0% | 0% | 0% | 0% | 0% | 19% | 79% | 0% | 0%
Cc1nc(N(C)[C@H]2CN(C(=O)CC#N)CC[C@H]2C)c2cc[nH]c2n1 | 9% | 0% | 18% | 0% | 10% | 8% | 0% | 0% | 0% | 0%
COc1cc2ncn(-c3cc(OCc4ccc(S(C)(=O)=O)cc4)c(C(N)=O)s3)c2cc1OC [GW869979] | 31% | 0% | 46% | 11% | 30% | 8% | 6% | 6% | 0% | 4%
COc1cc(Nc2nccc(N3CCC(NC(=O)C4COc5ccccc5O4)C3)n2)cc(OC)c1OC (stereo not shown) [GSK1379761] | 17% | 57% | 16% | 0% | 0% | 26% | 16% | 0% | 2% | 9%
O=C(NCCNc1ccnc(Nc2ccc(F)cc2)n1)Nc1ccc2c(c1)OCO2 [GSK1379882] | 0% | 17% | 7% | 0% | 10% | 0% | 7% | 0% | 0% | 11%
O=C(Nc1ccc2c(c1)OCO2)NC1CCN(c2ccnc(NCc3ccc(F)cc3)n2)CC1 [GSK1379859] | 2% | 7% | 43% | 0% | 0% | 0% | 3% | 0% | 4% | 0%
O=c1cc(N2CCOCC2)nc2n(Cc3ccc(F)c(Cl)c3)ccn12 [GSK2297099] | 0% | 0% | 13% | 0% | 0% | 0% | 5% | 8% | 0% | 0%
COc1cc2ncn(-c3cc(OCc4ccncc4Br)c(C(N)=O)s3)c2cc1OC [GW854278] | 30% | 39% | 11% | 8% | 6% | 13% | 10% | 2% | 6% | 25%
COc1cc2ncn(-c3cc(OCc4ccncc4)c(C(N)=O)s3)c2cc1OC [GSK336313] | 0% | 14% | 0% | 0% | 0% | 0% | 2% | 0% | 0% | 0%
CN(C)c1cc(-c2ccc3c(N)n[nH]c3c2)nc(N)n1 [GSK2219329] | 0% | 32% | 2% | 0% | 0% | 0% | 13% | 0% | 0% | 0%
O=C(Nc1n[nH]c2cc(-c3ccccc3F)ccc12)C1CC1 [SB-733371] | 16% | 41% | 0% | 21% | 24% | 0% | 0% | 0% | 0% | 22%
COc1cccc(C2=C(Nc3cccc(C(=O)O)c3)C(=O)NC2=O)c1 [SB-390770] | 0% | 15% | 1% | 12% | 0% | 10% | 14% | 0% | 7% | 0%
CC(C)(C)c1ccc(C(=O)Nc2cn3cc(-c4ccccc4)ccc3n2)cc1 | 0% | 0% | 0% | 8% | 0% | 0% | 13% | 0% | 0% | 0%

SMILES | %Inh (AXL) | %Inh (BIKE) | %Inh (BLK) | %Inh (BMPR1A) | %Inh (BMPR1B) | %Inh (BMPR2) | %Inh (BMX) | %Inh (BRAF) | %Inh (BRK) | %Inh (BRSK1)
COC(=O)c1c(-c2ccccc2)c2cc(Br)ccc2c(=O)n1Cc1ccc(S(C)(=O)=O)cc1 | 7% | 0% | 9% | 0% | 19% | 3% | 17% | 57% | 0% | 29%
Nc1nccc2scc(-c3ccc4c(c3)CCN4C(=O)Cc3ccccc3)c12 [GSK2576924] | 36% | 8% | 1% | 0% | 0% | 2% | 19% | 0% | 43% | 0%
CCC(=O)c1c(-c2ccccc2)c2cc(Cl)ccc2c(=O)n1Cc1cc(S(C)(=O)=O)n(CC(F)F)n1 | 0% | 0% | 0% | 0% | 6% | 1% | 0% | 13% | 0% | 0%
Nc1n[nH]c2ncc(-c3ccccc3)cc12 [SB-517081] | 0% | 17% | 13% | 2% | 0% | 34% | 0% | 0% | 24% | 0%
Nc1ncnc2c1ncn2-c1cccc2ccccc12 [SKF-97184] | 0% | 0% | 6% | 0% | 0% | 35% | 0% | 0% | 0% | 0%
COc1ccc(CNC(=O)NC2CCN(c3ccnc(Nc4ccc(F)cc4)n3)C2)cc1 (stereo not shown) [GSK1379706] | 10% | 0% | 3% | 6% | 0% | 22% | 26% | 3% | 21% | 0%
FC(F)(F)c1ccc(-c2ncn(CCCN3CCOCC3)c2-c2ccncc2)cc1 [SB-217780] | 40% | 13% | 4% | 7% | 0% | 39% | 1% | 0% | 4% | 13%
CCn1c(-c2nonc2N)nc2ccccc21 [SB-693162/GW549034] | 25% | 6% | 21% | 0% | 34% | 40% | 0% | 15% | 0% | 46%
Nc1ncnc2c1ncn2-c1cccc(F)c1 [SKF-97560] | 13% | 0% | 0% | 0% | 29% | 26% | 24% | 24% | 0% | 0%
Nc1nc(-c2ccccc2F)c(-c2ccnc3ccccc23)s1 [GW560459] | 0% | 17% | 39% | 0% | 13% | 2% | 0% | 7% | 0% | 0%
COc1cccc(C2=C(N(C)c3ccccc3)C(=O)NC2=O)c1 [SB-334865] | 0% | 0% | 0% | 0% | 0% | 0% | 0% | 0% | 15% | 0%
Cc1ccc(Oc2ccc(Nc3ncnc4cc[nH]c34)cc2C)cn1 | 25% | 4% | 0% | 34% | 1% | 13% | 20% | 0% | 0% | 10%
Cc1c(Cn2c(C)nn3c(=O)cc(N4CCO[C@H](C)C4)nc23)cccc1C(F)(F)F [GSK2373690] | 0% | 31% | 10% | 15% | 0% | 0% | 21% | 0% | 32% | 7%
Nc1ncnc2c1ncn2-c1ccc(Cl)cc1 [AH2635] | 0% | 28% | 24% | 0% | 0% | 2% | 20% | 0% | 0% | 0%
Fc1cccc(CSc2nnc(-c3ccc4c(c3)CCO4)o2)c1 | 0% | 0% | 0% | 1% | 5% | 0% | 0% | 7% | 2% | 0%
CCCNC(=O)Nc1ccc(Oc2ncnc3ccn(C)c23)cc1 | 0% | 0% | 14% | 10% | 0% | 16% | 0% | 0% | 0% | 0%
CCS(=O)c1ccc(-c2coc3ccc(-c4nnc(C)o4)cc23)cc1 (stereo not shown) | 0% | 0% | 3% | 0% | 6% | 15% | 18% | 0% | 0% | 0%
